This passage reports activity change, negative = inhibition results from PubChem BioAssay AID504652 (National Center for Advancing Translational Sciences (NCATS), 2011).

Among all 360,000 compounds or so, about 11,000 (3.1%) were called active. No stated cut-off is given here; in the data, active means activity change below about -30%; inactive means the rest. Only a selection was taken, and actives are over-represented in it overall.
On the % scale 0 is the no-effect control and ±100 the full control effect.

The target of the assay is D(1A) dopamine receptor (Homo sapiens) (UniProt P21728). Briefly: Antagonist of Human D 1 Dopamine Receptor: qHTS. The settings on record: HEK293 TREx D1 cells, calcium flux, dopamine EC80; at 10 µM; hits give low values. The procedure, abridged: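 Tetracycline-induced HEK293 T-REx cells with force-coupled D1 receptor were loaded with a no-wash calcium dye. Compound was added after a 10 s baseline and read kinetically for 180 s; EC80 dopamine was then added and calcium flux followed another 180 s.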
D(1A) dopamine receptor (Homo sapiens), sequence (P21728 whole entry, looked up): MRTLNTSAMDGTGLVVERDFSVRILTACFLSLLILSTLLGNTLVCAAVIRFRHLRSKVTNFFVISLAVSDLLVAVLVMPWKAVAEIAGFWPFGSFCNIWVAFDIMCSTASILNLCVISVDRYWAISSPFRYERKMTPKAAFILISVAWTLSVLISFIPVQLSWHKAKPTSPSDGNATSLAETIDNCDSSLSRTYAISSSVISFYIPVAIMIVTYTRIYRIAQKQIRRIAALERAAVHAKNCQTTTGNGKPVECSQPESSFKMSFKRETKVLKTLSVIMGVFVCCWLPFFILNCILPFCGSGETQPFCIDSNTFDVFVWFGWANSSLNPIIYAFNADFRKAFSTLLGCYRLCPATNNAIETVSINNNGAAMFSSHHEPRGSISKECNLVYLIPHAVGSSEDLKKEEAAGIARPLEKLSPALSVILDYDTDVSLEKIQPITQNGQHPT
`COc1cccc(NC(C)=[N+](C)CCNS(=O)(=O)c2ccc(Cl)cc2)c1`: the activity change, negative = inhibition is -6.9% (inactive).
As for `CSc1ccc(C2C(C(=O)Nc3ccccc3)=C(C)Nc3nc4ccccc4n32)cc1` (centres undefined), the activity change, negative = inhibition was 3.8% (inactive).
Take `Cc1ccc(NC(=O)NC(C)c2c(-n3cccc3)sc(C)c2C)c(C)c1` (centres undefined): the activity change, negative = inhibition was -16% (inactive).
On to `CCc1cc2c(cc3c(=O)n(CC(=O)N4CCN(c5cc(Cl)ccc5C)CC4)nc(CC)n32)s1`, for which the activity change, negative = inhibition is -29.5% (inactive).
The result for `Cn1c(=O)oc2cc(S(=O)(=O)N3CCC(C(=O)Nc4ccc(OC(F)(F)F)cc4)CC3)ccc21` reads -36.4% (active); that for `O=C(C1CCC1)N1CCN(c2ccccc2)CC1`, 6.47% (inactive).
Then `CCCNc1ncnc2c1c(-c1ccccc1)cn2-c1ccc(OCC)cc1`, with 36.7% (inactive).
Then `O=C(COc1ccccc1F)OCc1cc(=O)n2nc(C3CCCCC3)sc2n1`, with 11% (inactive); and `COc1ccc(N2CCN(C(=O)c3c(C)oc4nc(C)nc(N5CCCC5)c34)CC2)cc1`, with -1.85% (inactive); and `Cc1ccc(C(=O)Nc2sc(Cc3ccc4c(c3)OCO4)c(C)c2C(N)=O)cc1`, with 17.9% (inactive).
`CSc1ccc(CCNC(=O)c2cc(C)nc3c2c(C)nn3-c2cccc(F)c2)cc1`: the activity change, negative = inhibition was -11.8% (inactive).
The result for `Cc1cc(C(=O)NC2CCN(Cc3ccccc3)CC2)n[nH]1` reads -5.73% (inactive); that for `COc1cccc(NC(=O)CC2C(=O)NCCN2C(=S)Nc2ccc(F)cc2)c1` (centres undefined), -8.91% (inactive).
The result for `CC(=O)NNC1=Nc2ccccc2N(C)C(C)C1` (centres undefined) reads 3.33% (inactive).
For `COc1ccccc1NC(=O)[C@H](COCc1ccccc1)NC(=O)OC(C)(C)C`, the activity change, negative = inhibition is -13.2% (inactive).
Regarding `Cc1ccc(C(=O)c2ccc(N3CCN(C)CC3)c([N+](=O)[O-])c2)cc1`, the activity change, negative = inhibition was -41.9% (active).
In the case of `CCC1CCCCN1S(=O)(=O)c1ccc(NC(=O)c2cc(=O)c3ccccc3o2)cc1` (centres undefined), the activity change, negative = inhibition is -15.6% (inactive).
Then `O=C(CSc1nccc(=O)[nH]1)Nc1ccc(N2CCOCC2)c(Cl)c1`, with -3.03% (inactive).
The result for `CCc1ccc(Oc2coc3cc(OC(=O)c4cc5ccccc5oc4=O)ccc3c2=O)cc1` reads -33.2% (active); that for `COc1cccc(CNC(=O)Cn2c(=O)c3cccn3c3ccc(F)cc32)c1OC`, 4% (inactive); that for `O=C(Cc1ccc(Cl)cc1)NCc1nc(-c2ccccc2)no1`, -12.9% (inactive).
Then `COc1cccc(NC(=O)N2CCN(C(=O)c3nsc4ccccc34)CC2)c1`, with -44.8% (active).
Consider `O=C(O)/C=C/C(=O)NNc1ccc([N+](=O)[O-])cc1`, for which the activity change, negative = inhibition is 4.19% (inactive).
Consider `CCN(CC)CCNc1ncnc2c1cnn2-c1cc(Cl)ccc1C`, for which the activity change, negative = inhibition was -31% (active).
Consider `O=C(c1ccc(Cl)c([N+](=O)[O-])c1)N1CCN(c2ccccc2)CC1`, for which the activity change, negative = inhibition is -35.8% (active).
The result for `O=C(Nc1ccc(F)cc1F)c1ccc2c(=O)n3c(nc2c1)CCCCC3` reads 0.28% (inactive); that for `COC(=O)c1ccc(-c2noc(CN(Cc3ccccn3)CC3CCCO3)n2)cc1` (centres undefined), -16.4% (inactive).
For `CC(C)c1ccc(NC(=O)c2cc(S(=O)(=O)N3CCc4ccccc4C3)ccc2F)cc1`, the activity change, negative = inhibition is 3.76% (inactive).
The result for `CC(C)Sc1ncnc2c1cnn2-c1ccccc1` reads 11.9% (inactive); that for `CCOc1ccccc1NC(=O)CCn1cnnn1`, -17.8% (inactive); that for `CCN1CCC(N(Cc2ccc(F)cc2)C(=O)Nc2cc(C)ccc2C)CC1`, -6.08% (inactive).
Consider `COc1ccc(C(=O)OCC(=O)Nc2cccc(C(C)=O)c2)cc1OC`, for which the activity change, negative = inhibition is -4.31% (inactive).
Then `COc1ccc(-n2c(C)nc3c(cnn3-c3ccc(F)cc3)c2=O)cc1`, with -26.8% (inactive); and `CC1CCCN(CCOCCOc2ccccc2-c2ccccc2)C1` (centres undefined), with -48.5% (active).
Take `COc1ccc(OCCCn2c(C3CC(=O)N(c4ccc(F)cc4)C3)nc3ccccc32)cc1` (centres undefined): the activity change, negative = inhibition was -46.1% (active).
The result for `Cc1c(Cl)cccc1NC(=O)C1CCCN(c2ncnc3onc(C)c23)C1` (centres undefined) reads -3.12% (inactive); that for `N#Cc1nc(/C=C/c2ccc(F)cc2)oc1NC1CCCCC1`, -1.82% (inactive); that for `COc1ccc(Cl)cc1NC(=O)Cn1c(=O)c2ccccc2n2nncc12`, 3.48% (inactive).
For the compound `COCc1ccc(CN2CCC(Oc3ccc(C(=O)NCc4ccccn4)cc3)CC2)o1`, the activity change, negative = inhibition is -5.9% (inactive).
In the case of `CCCCCOc1ccc(CSC2=NCCN2)cc1[N+](=O)[O-]`, the activity change, negative = inhibition is -42.1% (active).
Turning to `CCc1ccc(NC(=O)CCCc2nnc3n(CCCOC)c(=O)c4sccc4n23)cc1`, the activity change, negative = inhibition is -2.77% (inactive).
The result for `COc1ccc(N2CCN(CCNC(=O)c3nnc(Cc4c(F)cccc4Cl)o3)CC2)cc1` reads 5.46% (inactive); that for `COc1ccc(-c2nnc(SCC(=O)Nc3ccc(C(C)C)cc3)nc2-c2ccc(OC)c(OC)c2)cc1OC`, -19.7% (inactive).
Then `CCOc1ccc(NC(=O)C(C)N2C(=O)c3ccccc3C2=O)cc1` (centres undefined), with -42.7% (active); and `CC(Sc1nnc(-c2cccs2)n1C1CC1)C(=O)NCC1CCCO1` (centres undefined), with -30.6% (active); and `O=C(CN1C(=O)COc2ccc(S(=O)(=O)N3CCOCC3)cc21)N1CCN(c2cccc(Cl)c2)CC1`, with -5.01% (inactive).
Then `CC(=O)c1c(C)n(-c2ccc(N(C)C)cc2)c2ccc(OCC(N)=O)cc12`, with 4.08% (inactive); and `Cc1ccc(Cl)cc1NC(=O)CCS(=O)(=O)c1ccc(Br)s1`, with 6.29% (inactive).
Turning to `CCc1cccc(-n2nnc(-c3nsc(NC(=O)c4ccc(C)cc4)n3)c2C)c1`, the activity change, negative = inhibition is 16.6% (inactive).
For `COc1ccc(CNC(=O)c2ccc3c(c2)nc2n3CCOC2)c(OC)c1`, the activity change, negative = inhibition is 1.06% (inactive).
`COc1cccc(NC(=O)N(Cc2cn(C)c3ccccc23)C2CCCCCC2)c1`: the activity change, negative = inhibition is 17.7% (inactive).
The result for `COc1ccc(NC(=O)CCC(=O)Nc2cc(OC)c(NC(=O)c3ccco3)cc2OC)c(OC)c1` reads -3.66% (inactive); that for `CN1CCN(c2oc(-c3ccc(COc4ccc(Cl)cc4)o3)nc2C#N)CC1`, -30.2% (active); that for `CCc1ccccc1NC(=O)CSc1nnc(-c2ccccc2)c(-c2ccccc2)n1`, 6.16% (inactive).
Then `Cc1ccc(OCCCCN2CCCCC2)c(Br)c1`, with -23.4% (inactive).
Then `CSc1ccc(CCNC(=O)c2cnn(-c3ccccc3)c2-n2cccc2)cc1`, with 1.42% (inactive).
For the compound `COc1ccccc1CNC(=O)CS(=O)(=O)c1cccc2nsnc12`, the activity change, negative = inhibition was 13.8% (inactive).
The result for `COc1ccc(-n2ccn(CC(=O)Nc3ccc(C)c(C)c3)c(=O)c2=O)cc1OC` reads -0.573% (inactive); that for `COc1ccc(NS(=O)(=O)c2cccc(C(=O)NCCc3ccc(S(N)(=O)=O)cc3)c2)cc1`, -10.4% (inactive).
As for `Cc1ccc2c(c1)c1c(c(=O)n(-c3ccccc3)c(=O)n1CC(=O)c1ccc(Cl)cc1)n2C`, the activity change, negative = inhibition is -16% (inactive).
Then `COc1cc2nc(NCC(C)c3ccccc3)n3nc(-c4ccccc4)nc3c2cc1OC` (centres undefined), with -4.86% (inactive).
With `NC(=O)c1ccc(NC(=O)COC(=O)c2c3c(nc4ccccc24)/C(=C\c2ccc4c(c2)OCO4)CCC3)cc1`, the activity change, negative = inhibition is -7.23% (inactive).
The result for `Cc1nc2ccn(Cc3cccs3)c(=O)c2cc1C(=O)NCc1ccc(Cl)cc1` reads -27.7% (inactive); that for `COc1ccc(OC)c(NC(=O)Cn2c(=O)n(Cc3ccccc3)c(=O)c3ccccc32)c1`, -5.43% (inactive); that for `CCN(Cc1ccccc1)S(=O)(=O)c1cc2c3c(c1)CCN3C(=O)CC2`, -34.1% (active).
Regarding `CCCOc1cccc(C(=O)Nc2cccc(NC(=O)c3ccc(C(C)(C)C)cc3)c2)c1`, the activity change, negative = inhibition is -1.05% (inactive).
As for `Cc1c(C(=O)N2CC(C)OC(C)C2)sc2nc(-c3ccccc3)cn12` (centres undefined), the activity change, negative = inhibition is -32.4% (active).
Then `COc1ccc(Nc2ncc3c(n2)CCN(C(=O)OC(C)(C)C)C3)cc1`, with -16.1% (inactive); and `Cc1cccc(C)c1-n1ncc(C(=O)NCCCN2CCCCC2)c1C1CCN(C(=O)OC(C)(C)C)CC1`, with 40.2% (inactive); and `O=C(NC1CCCCC1)c1ccc(CNc2c(N3CCOCC3)c(=O)c2=O)cc1`, with 11.4% (inactive).
On to `Cc1ccc(Cl)cc1NC(=O)C(C)n1nnc2sc(-c3ccccc3)cc2c1=O` (centres undefined), for which the activity change, negative = inhibition is -1.65% (inactive).
Then `Cc1ccc(NC(=O)Nc2sc3nc4n(c(=O)c3c2C)CCC(C)CC4)c(Cl)c1` (centres undefined), with 10.9% (inactive).
The result for `Cc1ccc2nc(COc3ccc(NC(=O)COc4ccccc4F)cc3)cc(=O)n2c1` reads 0.203% (inactive); that for `Cc1nc2sc(C)c(C)n2c(=O)c1S(=O)(=O)NCCc1ccc(Cl)cc1`, -2.78% (inactive).
